AHR activator: activators of human aryl hydrocarbon receptor; P35869; AHR-responsive luciferase reporter cells, luminescence; activation, % at 5 µM; 320,000 tested, 2.5% active; in the data active means activation above about 47%;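 further: 0% = vehicle wells and 100% = reference agonist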
Target sequence (P35869 whole entry, looked up): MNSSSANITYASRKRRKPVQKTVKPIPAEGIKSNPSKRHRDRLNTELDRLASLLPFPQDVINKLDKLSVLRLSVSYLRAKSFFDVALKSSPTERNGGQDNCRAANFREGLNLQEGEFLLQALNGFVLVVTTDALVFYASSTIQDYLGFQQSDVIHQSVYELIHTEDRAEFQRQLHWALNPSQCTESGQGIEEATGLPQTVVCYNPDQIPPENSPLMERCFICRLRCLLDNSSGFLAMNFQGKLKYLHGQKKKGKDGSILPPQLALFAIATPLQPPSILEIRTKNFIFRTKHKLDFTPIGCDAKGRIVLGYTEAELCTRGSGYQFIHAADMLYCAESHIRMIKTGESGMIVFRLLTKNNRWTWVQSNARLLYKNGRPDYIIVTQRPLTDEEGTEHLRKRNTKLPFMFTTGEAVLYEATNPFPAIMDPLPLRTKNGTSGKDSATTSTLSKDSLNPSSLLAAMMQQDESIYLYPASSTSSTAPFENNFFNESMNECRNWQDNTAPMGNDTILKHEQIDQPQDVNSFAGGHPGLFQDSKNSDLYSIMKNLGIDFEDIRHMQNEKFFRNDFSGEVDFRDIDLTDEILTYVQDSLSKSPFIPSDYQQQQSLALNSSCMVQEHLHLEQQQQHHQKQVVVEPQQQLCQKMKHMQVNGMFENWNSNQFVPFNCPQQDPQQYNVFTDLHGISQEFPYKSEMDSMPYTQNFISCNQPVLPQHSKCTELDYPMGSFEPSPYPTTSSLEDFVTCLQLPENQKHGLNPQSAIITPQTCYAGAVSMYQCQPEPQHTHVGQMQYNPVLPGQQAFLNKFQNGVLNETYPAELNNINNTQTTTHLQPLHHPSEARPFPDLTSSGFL
DAX1 inh-1: DAX1 (NR0B1) inhibition, primary screen; HEK293T StAR-luciferase reporter, SF-1/DAX-1 repression relief; AID 652010; 370,000 tested, 1.1% active; inhibition, % at 6.8 µM;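 active means inhibition above the mean over all tested compounds plus 3 SD, cut at about 3.6% in these data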;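 further: 0% = DAX-1 cells with DMSO and 100% = cells lacking DAX-1 with DMSO; higher inhibition means more luminescence from relief of DAX-1 repression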
ssDAF12 agonist: S. stercoralis DAF-12 activation, primary screen; HEK293 ssDAF-12/GRIP1 lit1-tk-luc reporter, luminescence; % of 3 µM dafachronic acid response; activation, % at 6.8 µM; 370,000 tested, 1% active; AID 652126;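 active means activation above the mean over all tested compounds plus 3 SD, cut at about 0.9% in these data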;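 further: 0% = DMSO-only wells and 100% = 3 µM delta7-dafachronic acid wells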
DAX1 inh-2: inhibits human nuclear receptor DAX1; inhibition, % at 6.75 µM; 340,000 tested, 0.99% active; HEK293 Gal4-DAX1 luciferase reporter, luminescence; P51843;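 active means inhibition above the mean over all tested compounds plus 3 SD, cut at about 4.2% in these data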;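 further: 0% = DAX1-transfected cells with DMSO and 100% = empty-vector control cells with DMSO; inhibition shows as a rise in luminescence from relieved DAX1 repression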
hcDAF12 agonist: activators of H. contortus DAF-12 nuclear receptor | HEK293 hcDAF-12 lit1-tk-luc reporter, luminescence; 0% DMSO, 100% Δ7-dafachronic acid | activation, % at 6.8 µM | 370,000 tested, 1.4% active | AID 652067;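 active means activation above the mean of all tested compounds plus 3 SD, cut at about 5.5% in these data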;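 further: 100% = response to 3 µM Δ7-dafachronic acid high control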
hgDAF12 agonist: agonists of H. glycines DAF-12 nuclear receptor; HEK293 GAL4-hgDAF12 UAS-luciferase reporter, agonist luminescence; normalized to butyrate control; activation, % at 6.8 µM; 370,000 tested, 1.8% active; AID 687014;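 active means activation above a cutoff set at the mean of all screened compounds plus 3 SD, cut at about 10% in these data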;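 further: 0% = DMSO wells and 100% = sodium butyrate wells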
The depositor's hits bear a star; . = not tested or not shown. Rows were chosen to be rich in hits. Some 5.7% of all compounds tested hit in one or more screens of this group.

SMILES	AHR activator	DAX1 inh-1	ssDAF12 agonist	DAX1 inh-2	hcDAF12 agonist	hgDAF12 agonist
CCN(CC)S(=O)(=O)c1ccc(-c2nnc(SCC(N)=O)n2CC)cc1	4.3	0.1	-1.0	0.7	1.9	1.2
CCC[C@H]1[C@@H](NC(=O)c2cccc(C)c2)CC[C@@]23CCCN2C(=O)CCC[C@@H]13	.	.	-1.9	.	-1.9	-3.2
COc1cccc(NC(=O)CN(C)C(C)C(=O)Nc2ccc(C(C)=O)cc2)c1 (stereo unspecified)	5.1	-0.3	-1.1	6.8*	-1.4	-5.0
O=C(NCCc1ccccc1)c1cnc2ccccc2n1	10.1	1.5	-0.3	1.4	5.2	13.0*
Cc1cccc(CC(=O)Nc2sc(C(C)C)cc2C(=O)N2CCOCC2)c1	4.6	-1.9	-0.8	-1.1	0.2	-0.5
CCC(=O)N1CCC1(C)C(=O)Nc1cc(-c2ccccc2)nn1C (stereo unspecified)	.	3.2	-0.8	.	-0.7	10.5*
S=C(N/N=C/c1cccc2ccccc12)Nc1cccc(Cl)c1	47.8*	0.2	-1.1	0.9	1.1	1.2
FC(F)(F)c1nnc(-c2ccccc2)nc1Sc1ccccc1	6.5	0.5	-1.4	-0.2	0.2	-2.6
Cc1cc(C)c(-c2cc(NC(=O)CSc3nncn3C)n(-c3ccccc3)n2)cc1C	64.4*	-0.3	-1.1	-1.8	-2.6	-0.2
Cc1ccc2nc(N)nnc2c1	.	0.1	-1.1	1.6	-0.4	2.1
CN(C)CCNCCCOc1ccccc1-c1ccccc1	0.4	.	.	.	.	.
COc1ccccc1C(=O)N/N=C/c1ccc2c(c1)OCO2	50.0*	0.8	-1.0	1.4	0.5	8.1
C=CCNC(=S)Nc1sc2c(c1C(N)=O)CCCC2	58.4*	0.1	-0.7	.	1.1	4.2
N[C@H](C(=O)N[C@@H](Cc1ccccc1)C(=O)N1CCC2CCN(S(=O)(=O)c3ccccc3)CC21)c1ccccc1 (stereo partly specified)	.	3.0	0.3	.	1.5	17.4*
COC(=O)c1ccc(-c2ccc(/C=N/NC(=O)Cc3nnc(N)s3)o2)cc1	7.0	0.7	-0.4	3.6	4.6	2.8
CC(c1ccco1)N(C(=O)C12CC3(C)CC(C)(CC(C)(C3)C1)C2)c1ccccn1 (stereo unspecified)	-0.9	-0.3	-1.3	5.4*	-1.5	0.3
CCCOc1ccc(C(=O)CCNc2ccc(C)c(Cl)c2)cc1	3.7	-0.1	-0.3	0.1	1.0	-1.8
Cn1c(=O)c2c(-c3ccccc3)n(-c3ccccc3F)cc2n(C)c1=O	.	-1.5	-1.4	.	-1.5	-4.5
Cc1cccc(-n2ncc3c(N4CCOCC4)ncnc32)c1	-6.6	3.4	-1.3	-3.2	0.2	1.8
c1ccc2nc3c(nc2c1)CCCC3	4.3	-0.2	-0.7	-0.4	-1.3	-0.5
Cc1ccc(S(=O)(=O)N(C)C)cc1NC(=O)c1ccc2ccccc2n1	15.2	0.1	1.1*	1.8	2.0	5.3
Cn1/c(=N/NC(=O)c2ccccc2Br)sc2ccccc21	47.5*	1.7	0.3	0.9	0.2	2.6
CCc1ccc([C@@H]2CC(=O)[C@@H]3CN(S(=O)(=O)c4ccc(Cl)cc4)[C@H](c4ccc(C)cc4)C[C@@H]3N2S(=O)(=O)c2ccc(C)cc2)cc1	.	0.1	-0.8	.	-0.5	0.5
COC(=O)Cn1ncc(N2CC(C)OC(C)C2)c(Cl)c1=O (stereo unspecified)	-4.5	-0.2	-1.1	2.8	0.7	-1.2
CC1CCCN(C(=O)Nc2ccc([N+](=O)[O-])cc2)C1 (stereo unspecified)	.	1.7	-1.7	.	2.2	4.8
Cc1c(C(=O)NCC2CCCO2)oc2ccc(Br)cc12 (stereo unspecified)	13.7	3.8*	-0.1	1.9	1.3	4.6
O=C(CSc1nc2ccccc2o1)Nc1nc2ccc(Br)cc2s1	17.4	-0.1	-1.5	1.0	-0.2	0.0
CNc1nc(-c2ccc3c(c2)CCN3C(=O)c2ccc(F)cc2)cs1	.	-0.9	-1.7	0.4	-1.4	1.0
